Test results: PubChem BioAssay (NCI)
This is part of a sample that, as a whole, favours compounds with a hit. Of some 83,000 tested, about 20% had one in any assay.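 Negative percent growth values reflect cell death: -40 means 40% of the cells present at the start died, and -100 means all died.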 Calls of active or inactive are those of the source. The calls were made as follows: active = growth percent below 10; inactive = the rest.

Key:
Assay in all cases: NCI-60 one-dose screen, 48 h (100 = growth as untreated, 0 = no growth, -100 = all killed)
Conditions in all cases: 10 µM unless noted
DU-145 prostate = test system: DU-145 prostate
K-562 leukemia = test system: K-562 leukemia
MALME-3M melanoma = test system: MALME-3M melanoma
MDA-MB-231 breast = test system: MDA-MB-231 breast
RXF 393 renal = test system: RXF 393 renal
SF-268 CNS = test system: SF-268 CNS
SF-295 CNS = test system: SF-295 CNS
SF-539 CNS = test system: SF-539 CNS
UACC-257 melanoma = test system: UACC-257 melanoma
M14 melanoma = test system: M14 melanoma

Measured: growth

Cc1ccc(C(C)C)c(OCc2ccc(C(=O)N/N=C/c3cccc(O)c3O)cc2)c1
inactive: DU-145 prostate 33.6% | MALME-3M melanoma 29.6% | MDA-MB-231 breast 41.1% | RXF 393 renal 48.3% | SF-268 CNS 25.6% | SF-295 CNS 36.1% | SF-539 CNS 26% | UACC-257 melanoma 58.8% | M14 melanoma 18.1%
active: K-562 leukemia 4.92%

O=C(Nc1ccc(-n2cc(-c3ccncc3)c(-c3ccc(Cl)c(O)c3)n2)cc1)c1ccc(Cl)c(Cl)c1
inactive: DU-145 prostate 61.8% | K-562 leukemia 10.3% | MALME-3M melanoma 43.6% | MDA-MB-231 breast 31.5% | SF-268 CNS 61.1% | SF-539 CNS 23.5% | UACC-257 melanoma 58.6%
active: RXF 393 renal -52.1% | SF-295 CNS -50.3% | M14 melanoma -65.8%

CCCNC(=O)Oc1ccc(/C(=C(/CC)Cc2ccccc2)c2ccc(OCCN(CC)CC)cc2)cc1
inactive: DU-145 prostate 86.1% | MALME-3M melanoma 79.6% | MDA-MB-231 breast 60.8% | RXF 393 renal 66.8% | SF-268 CNS 71.4% | SF-295 CNS 97.8% | SF-539 CNS 89.7% | UACC-257 melanoma 82.6%
active: K-562 leukemia -31.9% | M14 melanoma -35.3%

[2H]c1nc(=Nc2cc(NC(=O)C=C)c(N(C)CCN(C)C)cc2OC)[nH]c(-c2cn(C([2H])([2H])[2H])c3ccccc23)c1[2H]
inactive: DU-145 prostate 45% | MDA-MB-231 breast 54% | RXF 393 renal 44.1% | SF-268 CNS 51.2% | SF-295 CNS 85.4% | SF-539 CNS 40.5%
active: K-562 leukemia -18.3% | MALME-3M melanoma 8.26% | UACC-257 melanoma -2.01% | M14 melanoma -52.7%

CC(=O)Nc1nc(C)c(C(=O)NNS(=O)(=O)c2ccccc2)s1
inactive: DU-145 prostate 135% | K-562 leukemia 149% | MALME-3M melanoma 96.5% | MDA-MB-231 breast 107% | RXF 393 renal 110% | SF-268 CNS 117% | SF-295 CNS 132% | SF-539 CNS 101% | UACC-257 melanoma 103% | M14 melanoma 97.6%

CC(=O)OCC(=O)[C@@]1(O)[C@H](C)C[C@H]2[C@@H]3C=C(C)C4=Cc5c(cnn5-c5ccc(F)cc5)C[C@]4(C)[C@H]3[C@@H](O)C[C@@]21C
inactive: DU-145 prostate 13.9% | K-562 leukemia 12.6% | MALME-3M melanoma 61.8% | MDA-MB-231 breast 53.1% | SF-268 CNS 34.2% | UACC-257 melanoma 49.8% | M14 melanoma 32.6%
active: RXF 393 renal -12.3% | SF-295 CNS -32.2% | SF-539 CNS -39.6%

C/C(CCC(=O)O)=N/Nc1ccc([N+](=O)[O-])cc1
inactive: DU-145 prostate 82.2% | K-562 leukemia 22.3% | MALME-3M melanoma 111% | MDA-MB-231 breast 51.4% | RXF 393 renal 99.4% | SF-268 CNS 72.3% | SF-539 CNS 12.7% | UACC-257 melanoma 90.3% | M14 melanoma 24.3%
active: SF-295 CNS 2%

Cc1nc2c(nnn2-c2ccccc2)c2nc(-c3ccc(Cl)cc3)oc(=O)c12
inactive: DU-145 prostate 119% | K-562 leukemia 112% | MALME-3M melanoma 101% | MDA-MB-231 breast 119% | RXF 393 renal 104% | SF-268 CNS 103% | SF-295 CNS 102% | SF-539 CNS 96.8% | UACC-257 melanoma 117% | M14 melanoma 108%

CCCCCCNC(=O)Oc1ccc(/C(=C(/C)Cc2ccc(OC)cc2)c2ccc(OCCN(C)C)cc2)cc1
inactive: DU-145 prostate 78.7% | MDA-MB-231 breast 43% | RXF 393 renal 51.4% | SF-268 CNS 72.3% | SF-295 CNS 65.8% | SF-539 CNS 73.2%
active: K-562 leukemia -38.8% | MALME-3M melanoma -34.7% | UACC-257 melanoma 5.2% | M14 melanoma -53.9%

O=C1/C(=N\c2cc(=O)[nH]n2S(=O)(=O)c2ccccc2)Nc2ccccc21
inactive: DU-145 prostate 108% | K-562 leukemia 98.7% | MALME-3M melanoma 95.1% | MDA-MB-231 breast 96.5% | RXF 393 renal 101% | SF-268 CNS 97.6% | SF-295 CNS 101% | SF-539 CNS 94.8% | UACC-257 melanoma 123% | M14 melanoma 91.1%

CCOC(=O)c1c(C)oc2ncnc(Nc3ccc(NC(=O)Nc4ccc(CC)cc4)cc3)c12
inactive: DU-145 prostate 103% | K-562 leukemia 98% | MALME-3M melanoma 101% | MDA-MB-231 breast 94.7% | RXF 393 renal 98.3% | SF-268 CNS 103% | SF-295 CNS 109% | SF-539 CNS 89.4% | UACC-257 melanoma 111% | M14 melanoma 99.9%

CCC1(CC)C(OC)NC(Br)=C(C#N)C1(C#N)C(N)=O (stereo not given)
active: RXF 393 renal -5.04% | M14 melanoma -100%
inactive: DU-145 prostate 97.5% | K-562 leukemia 91.5% | MALME-3M melanoma 137% | MDA-MB-231 breast 102% | SF-268 CNS 131% | SF-295 CNS 122% | SF-539 CNS 93.9% | UACC-257 melanoma 103%

COc1cc2ncnc(-n3ncc4cc(NC(=O)Nc5ccccc5)ccc43)c2cc1OC
inactive: DU-145 prostate 10.5% | K-562 leukemia 39.1% | SF-268 CNS 21.7% | SF-295 CNS 26.9% | UACC-257 melanoma 28.7%
active: MALME-3M melanoma -13.8% | MDA-MB-231 breast -8.14% | RXF 393 renal -84.3% | SF-539 CNS 0.968% | M14 melanoma 6.8%

Cc1ccc(S(=O)(=O)N/N=C2\CC3CCC2C3)cc1 (stereo not given)
inactive: DU-145 prostate 114% | K-562 leukemia 103% | MALME-3M melanoma 102% | MDA-MB-231 breast 111% | RXF 393 renal 112% | SF-268 CNS 113% | SF-295 CNS 86.6% | SF-539 CNS 97.6% | UACC-257 melanoma 114% | M14 melanoma 104%

CN(C)CCOC(=O)C(C)(C)C
inactive: DU-145 prostate 122% | K-562 leukemia 101% | MALME-3M melanoma 105% | MDA-MB-231 breast 93.9% | RXF 393 renal 102% | SF-268 CNS 121% | SF-295 CNS 108% | SF-539 CNS 109% | UACC-257 melanoma 92.5% | M14 melanoma 98.3%

CC(=O)Nc1nc(C)c(C(=O)N/N=C/N2CCOCC2)s1
inactive: DU-145 prostate 109% | K-562 leukemia 174% | MALME-3M melanoma 114% | MDA-MB-231 breast 109% | RXF 393 renal 119% | SF-268 CNS 103% | SF-295 CNS 110% | SF-539 CNS 105% | UACC-257 melanoma 118% | M14 melanoma 113%

COc1cc(-c2nn(-c3ccc(NC(=O)c4ccc(Cl)c(C(F)(F)F)c4)cc3)cc2-c2ccncc2)ccc1Cl
inactive: DU-145 prostate 45.2% | MALME-3M melanoma 14.9% | SF-268 CNS 43.8% | SF-539 CNS 13% | UACC-257 melanoma 54.2%
active: K-562 leukemia 8.48% | MDA-MB-231 breast 3.94% | RXF 393 renal -56.3% | SF-295 CNS -33.2% | M14 melanoma -44.3%

O=c1[nH]c2cc(O)ccc2n2cc3c(F)cccc3c12
inactive: DU-145 prostate 33.9% | K-562 leukemia 24.3% | MALME-3M melanoma 40.3% | MDA-MB-231 breast 52.4% | SF-268 CNS 19.4% | SF-295 CNS 15.4% | SF-539 CNS 16.6% | UACC-257 melanoma 51.2% | M14 melanoma 25.2%
active: RXF 393 renal 4.74%

COc1cc(NC(=O)CSc2nc3ccc(Cl)cc3c(=O)n2-c2ccc(F)cc2)cc(OC)c1OC
inactive: DU-145 prostate 96.9% | K-562 leukemia 80.5% | MALME-3M melanoma 85.8% | MDA-MB-231 breast 64.7% | RXF 393 renal 80.2% | SF-268 CNS 79.8% | SF-295 CNS 80% | SF-539 CNS 98.4% | UACC-257 melanoma 97.4% | M14 melanoma 84.8%

Cc1ccc(C(=O)Nc2ccc(CN3CCN(C)CC3)c(C(F)(F)F)c2)cc1C#Cc1cncc2ncccc12
inactive: SF-295 CNS 27.3%
active: DU-145 prostate -88.1% | K-562 leukemia -67.4% | MALME-3M melanoma -88.9% | MDA-MB-231 breast -97% | RXF 393 renal -95.7% | SF-268 CNS -70.6% | SF-539 CNS -98.2% | UACC-257 melanoma -64% | M14 melanoma -89.5%

COc1ccc(-c2nc(SCC(C)C)nc(Nc3ccccc3)c2C#N)cc1
inactive: DU-145 prostate 100% | K-562 leukemia 82.1% | MALME-3M melanoma 96% | MDA-MB-231 breast 93.5% | RXF 393 renal 98.8% | SF-268 CNS 87.9% | SF-295 CNS 77.1% | SF-539 CNS 70.5% | UACC-257 melanoma 83.8% | M14 melanoma 95.8%

Cc1ncc(C(=O)Nc2ccc(CN3CCN(C)CC3)c(C(F)(F)F)c2)cc1C#Cc1c(N)ncc2ccccc12
active: DU-145 prostate -87.8% | K-562 leukemia -73.2% | MALME-3M melanoma -84.9% | MDA-MB-231 breast -96.6% | RXF 393 renal -93.9% | SF-268 CNS -54.4% | SF-295 CNS -90.5% | SF-539 CNS -98.5% | UACC-257 melanoma -86% | M14 melanoma -86.1%

O=P(OCCCl)(OCCCl)C(O)c1ccccc1Cl (stereo not given)
inactive: DU-145 prostate 112% | K-562 leukemia 96.6% | MALME-3M melanoma 96.7% | MDA-MB-231 breast 108% | RXF 393 renal 125% | SF-268 CNS 103% | SF-295 CNS 102% | SF-539 CNS 98.1% | UACC-257 melanoma 137% | M14 melanoma 105%

O=C1N/C(=N\c2nnc(-c3ccc(O)cc3)s2)S/C1=C\c1ccccc1O
inactive: DU-145 prostate 95.2% | K-562 leukemia 103% | MALME-3M melanoma 82.8% | MDA-MB-231 breast 99.4% | RXF 393 renal 113% | SF-268 CNS 90.7% | SF-295 CNS 94% | SF-539 CNS 101% | UACC-257 melanoma 102% | M14 melanoma 91.1%

COC(=O)/C=C1/CCCCC1(C)C(=O)OC (stereo not given)
inactive: DU-145 prostate 112% | K-562 leukemia 103% | MALME-3M melanoma 109% | MDA-MB-231 breast 110% | RXF 393 renal 106% | SF-268 CNS 110% | SF-295 CNS 120% | SF-539 CNS 119% | UACC-257 melanoma 98.4% | M14 melanoma 101%

CCCNC(=O)Oc1ccc(/C(=C(/C)Cc2ccc(OC)cc2)c2ccc(OCCN3CCCCC3)cc2)cc1
inactive: DU-145 prostate 97% | K-562 leukemia 50.8% | MALME-3M melanoma 112% | MDA-MB-231 breast 79.5% | RXF 393 renal 88.7% | SF-268 CNS 81.8% | SF-295 CNS 102% | SF-539 CNS 94% | UACC-257 melanoma 93.7% | M14 melanoma 85.6%

c1ccc(Nc2ccccn2)cc1
inactive: DU-145 prostate 111% | K-562 leukemia 89.5% | MALME-3M melanoma 103% | MDA-MB-231 breast 96.6% | RXF 393 renal 113% | SF-268 CNS 115% | SF-295 CNS 102% | SF-539 CNS 99.5% | UACC-257 melanoma 104% | M14 melanoma 107%
